# Activity calls are given as the source filed them.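 How the source made its calls, unless noted: active means inhibition above 20% together with a positive visual image hit; inconclusive means visual image hit but inhibition not above 20%; inactive means no visual image hit.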
# Legend:
# [1] = inhibitors of TNFa-induced NFkB p65 translocation, primary screen, imaging, HUVEC, MLSMR starter and 10KST1 sets (AID 438); conditions: HUVEC TNFa-induced p65 nuclear translocation; cell count: measured here: nuclei count (cytotoxicity indicator), at 2.08 µM; inhibition: at 2 µM, stronger effect = higher value, 0% TNFa-plus-vehicle, 100% no-TNFa wells;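 further: compound added about 3h40 before a 20 min TNFalpha stimulation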;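 on inhibition: signal is the nuclear over cytoplasmic p65 intensity ratio per well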
# [2] = reduction of polyQ htt aggregates in cells – imaging, exon1htt(103Q)mCFP cells, high-content imaging, primary screen (AID 483;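 active means visual image review flags a hit and inhibition of aggregation exceeds 20%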;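 further: compound exposure lasted 3 days before fixation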;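 on nuclei count: percent of the per-plate median nuclei count of sample wells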); conditions: exon1htt(103Q)mCFP cell line, aggregate imaging, at 2 µM; inhibition of aggregation: stronger effect = higher value; nuclei count: measured here: cell count, toxicity
# [3] = endothelial E-selectin expression blockers – imaging, HUVEC, immunofluorescence, MLSMR starter and 10KST1 sets, primary screen (AID 487;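 active means visually confirmed hit in the image check and inhibition above 20%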;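 on inhibition: signal is fraction of cell area covered by stained E-selectin grains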;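 on nuclei count: 100% = median nuclei count of all wells on the same plate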); conditions: HUVEC TNFalpha-induced E-selectin immunofluorescence imaging, at 2 µM; inhibition: stronger effect = higher value; nuclei count: measured here: cell number, toxicity
# [4] = target: Voltage-gated potassium channel subunit beta-2 (Rattus norvegicus) (UniProt P62483); test: inhibitors of rat Kvbeta2 reductase activity – biochemical, NADPH fluorescence, primary screen (AID 622;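 active means fluorescence slope higher than the sample average by over 3 SD, cut at about -0.22 in these data, passing the limit was not always enough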;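 further: slope of raw intensity against log time taken from 70 to 1610 s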); conditions: recombinant KvBeta, 4-cyanobenzaldehyde reduction, at 10 µM, stronger effect = higher value
# Sequence of Voltage-gated potassium channel subunit beta-2 (Rattus norvegicus) (P62483 whole entry, looked up): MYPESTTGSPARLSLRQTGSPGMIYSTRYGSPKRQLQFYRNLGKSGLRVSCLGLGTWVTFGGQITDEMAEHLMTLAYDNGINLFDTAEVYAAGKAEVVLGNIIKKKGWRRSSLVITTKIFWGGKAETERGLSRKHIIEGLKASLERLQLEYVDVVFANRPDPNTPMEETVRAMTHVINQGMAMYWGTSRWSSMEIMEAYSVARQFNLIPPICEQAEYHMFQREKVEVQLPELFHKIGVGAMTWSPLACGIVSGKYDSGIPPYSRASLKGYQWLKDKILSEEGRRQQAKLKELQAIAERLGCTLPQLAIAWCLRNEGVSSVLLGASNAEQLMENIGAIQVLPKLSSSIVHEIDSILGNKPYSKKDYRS
# [5] = target: Voltage-gated potassium channel subunit beta-2 (Rattus norvegicus) (UniProt P62483); test: enhancers of rat Kvbeta2 NADPH turnover – biochemical, NADPH fluorescence, primary screen (AID 623;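 active means NADPH fluorescence slope more negative than the mean of all samples by about 3 SD, 99.7% confidence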;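 further: fluorescence intensity change per second fitted from 20 to 320 s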); conditions: Recombinant KvBeta, NADPH fluorescence decrease slope, 10 min; at 10 µM; stronger effect = lower value
# [6] = target: Alpha-2C adrenergic receptor (Homo sapiens) (UniProt P18825); test: compounds altering alpha2C-coupled GIRK flux – cell-based, HEK293 alpha2C/GIRK1/2, thallium flux, primary screen (AID 624;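 active means fluorescence slope after compound addition differing from the mean of all screened samples at 99.7% confidence, in either direction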;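 further: slope of fluorescence ratio to pre-addition baseline per second over 15 to 24 s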); conditions: thallium flux BTC fluorescence, at 10 µM, actives lie on both sides
# Sequence of Alpha-2C adrenergic receptor (Homo sapiens) (P18825 whole entry, looked up): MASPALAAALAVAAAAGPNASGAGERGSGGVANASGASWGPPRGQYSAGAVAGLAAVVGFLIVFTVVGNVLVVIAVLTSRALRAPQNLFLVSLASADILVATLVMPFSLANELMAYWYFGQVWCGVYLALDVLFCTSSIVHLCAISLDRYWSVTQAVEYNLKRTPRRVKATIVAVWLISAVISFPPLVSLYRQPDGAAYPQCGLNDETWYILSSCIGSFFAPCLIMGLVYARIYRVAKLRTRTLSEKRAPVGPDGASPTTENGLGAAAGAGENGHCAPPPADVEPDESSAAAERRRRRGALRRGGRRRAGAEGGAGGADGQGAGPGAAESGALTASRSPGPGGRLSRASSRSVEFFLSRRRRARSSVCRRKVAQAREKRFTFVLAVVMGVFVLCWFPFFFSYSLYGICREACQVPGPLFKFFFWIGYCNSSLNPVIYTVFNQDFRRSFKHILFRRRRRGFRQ
# [7] = blockers of RIG-like receptor reporter activation – cell-based, Sendai virus stimulus, luciferase, 10K MLSCN set, TLR/RLR signaling modifier project, primary screen (AID 602276;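 active means inhibition at or above 50% at 10 µM; inactive means inhibition below 50%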;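 further: firefly luciferase from ISG56 promoter only with Renilla not read in this screen; 0% = Sendai virus plus DMSO and 100% = medium plus DMSO without virus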); conditions: HEK293 RL24 IRF3 luciferase reporter, at 10 µM, stronger effect = higher value
# [8] = TLR3 IRF3 reporter activation blockers – cell-based, poly I:C stimulus, luciferase, 10K MLSCN set, primary screen (AID 602277;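 active means inhibition of the reporter signal at or above 50%; inactive means inhibition below 50%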); conditions: HEK293-TLR3 RL24 IRF3 luciferase reporter, at 10 µM, stronger effect = higher value
Compound,cell count [1],inhibition [1],inhibition of aggregation [2],nuclei count [2] [%],inhibition [3],nuclei count [3] [%],fluorescence slope [4],NADPH fluorescence slope [5],slope [6],inhibition [7],inhibition [8]
Cc1cc(NC(=O)CSc2nnc(COc3cccc(C)c3C)n2Cc2ccco2)no1,363,-8.7% (inactive),7.4% (inactive),93,-60.4% (inactive),101,-0.6 (inactive),-6.6e-06 (inactive),0.00725 (inactive),4.7% (inactive),11.9% (inactive)
CN(C(=O)c1ccc(S(=O)(=O)NC2CCCC2)cc1)C1CCCCC1,685,2% (inactive),-3.6% (inactive),103,-141% (inactive),117,-0.455 (inactive),1.5e-05 (inactive),0.0047 (inactive),-13.3% (inactive),-0.726% (inactive)
Cc1cc(C)c2nc(C(F)(F)F)nc(NCCCN3CCCC3=O)c2c1,277,5% (inactive),21.4% (inactive),80.7,-230% (inactive),97.5,-0.484 (inactive),-2.3e-05 (inactive),0.00428 (inactive),16.5% (inactive),18.3% (inactive)
O=C(C1CCCN1S(=O)(=O)c1cccc2cccnc12)N1CCn2c1nc1ccccc12 (configuration not stated),626,-1.1% (inactive),-15.8% (inactive),117,-28.6% (inactive),124,-0.63 (inactive),-1.3e-05 (inactive),0.00657 (inactive),8.59% (inactive),21.7% (inactive)
Cc1ccc(N(C(=O)c2ccncc2)C2C=CS(=O)(=O)C2)cc1 (configuration not stated),816,-4% (inactive),-5.8% (inactive),114,-56.8% (inactive),117,-0.612 (inactive),-2.8e-05 (inactive),0.00723 (inactive),-4.78% (inactive),24.5% (inactive)
O=C(CC1Oc2ccccc2NC1=O)NCCCN1CCOCC1 (configuration not stated),620,6.1% (inactive),-1.6% (inactive),112,24.8% (inactive),100,-0.56 (inactive),-1.9e-05 (inactive),0.00542 (inactive),8.81% (inactive),38.3% (inactive)
CC1CCCN(S(=O)(=O)c2ccc(C(=O)Nc3nnc(-c4ccccc4Cl)o3)cc2)C1 (configuration not stated),687,-2.8% (inactive),10.5% (inactive),111,-16.5% (inactive),110,-0.468 (inactive),-2.3e-05 (inactive),0.0065 (inactive),22.7% (inactive),25.9% (inactive)
CCOC(=O)C(C)C1(O)c2ccccc2-c2ncccc21 (configuration not stated),316,4.9% (inactive),-6.7% (inactive),117,6.6% (inactive),97.7,-0.296 (inactive),-6.5e-05 (inactive),0.00533 (inactive),4.67% (inactive),8.95% (inactive)
CCOC(=O)N1CCC(NC(=O)c2ccc3c(c2)N(CC)CCS3)CC1,382,-2.4% (inactive),-22.2% (inactive),70.3,-62.7% (inactive),114,-0.0283 (active),-5.8e-06 (inactive),0.00586 (inactive),12.8% (inactive),34.1% (inactive)
Cn1c(SCc2ccccc2)nnc1C1CCCNC1 (configuration not stated),784,-2.3% (inactive),0.6% (inactive),100,10.3% (inactive),125,-0.327 (inactive),1.3e-05 (inactive),0.00512 (inactive),10.3% (inactive),15.2% (inactive)
CCOc1ccc(CCN2C(=O)C3C4C=CC(C4)C3C2=O)cc1OCC (configuration not stated),626,2.9% (inactive),-33.6% (inactive),134,-51.4% (inactive),112,-0.551 (inactive),-1.1e-05 (inactive),0.00791 (inactive),16.8% (inactive),36.6% (inactive)
COc1cccc(NC(=O)CSc2nnc(Cc3cccn3C)n2-c2ccc(F)cc2)c1,567,-3.3% (inactive),38.3% (inactive),85.3,26.6% (inactive),110,-0.594 (inactive),-2.4e-05 (inactive),0.00609 (inactive),-1.59% (inactive),15.6% (inactive)
Cc1cc(S(=O)(=O)N(Cc2ccccc2)Cc2ccc(N(C)C)cc2)ccc1-n1cnnn1,793,3.3% (inactive),-7.8% (inactive),94.8,-58.8% (inactive),130,-0.293 (inactive),-5.5e-05 (inactive),0.00447 (inactive),15.7% (inactive),36.4% (inactive)
CC1=C(C(=O)OC(C)C)C(c2cccc(F)c2)n2ncnc2N1 (configuration not stated),752,0% (inactive),19% (inactive),95.5,-76.3% (inactive),114,-0.6 (inactive),1.6e-05 (inactive),0.00586 (inactive),-7.13% (inactive),22.1% (inactive)
O=C(NCc1ccc2c(c1)OCO2)c1ccc(NS(=O)(=O)c2ccc3c(c2)OCCO3)cc1,499,-22.3% (inactive),20.4% (inactive),104,-0.9% (inactive),128,-0.615 (inactive),-2.7e-05 (inactive),0.00624 (inactive),10.8% (inactive),17.5% (inactive)
CC(=O)c1ccc2c3c(cccc13)C(=O)N(c1c(C)nn(C)c1C)C2=O,655,-4.4% (inactive),-24.6% (inactive),108,-14% (inactive),97.5,-0.633 (inactive),-5.6e-06 (inactive),0.00453 (inactive),6.92% (inactive),-10.1% (inactive)
CC(C)(C)c1ccc(-c2nnc(SCCC#N)n2C2CCCC2)cc1,410,5.5% (inactive),10.8% (inactive),115,-2.3% (inactive),97.3,-0.483 (inactive),-3e-05 (inactive),0.00637 (inactive),-5.13% (inactive),10.8% (inactive)
CCOc1cccc(-c2nnc3n2N=C(c2cc(OC)ccc2OC)CS3)c1,404,15.8% (inactive),-30.5% (inactive),10.2,-56.6% (inactive),111,-0.376 (inactive),-2.7e-06 (inactive),0.00667 (inactive),19.6% (inactive),56.7% (active)
Cc1ccnc(NC(=O)C2CCCN(S(=O)(=O)c3cnc[nH]3)C2)c1 (configuration not stated),526,-2.4% (inactive),39.4% (active),84.3,-81.7% (inactive),110,-0.564 (inactive),-2.6e-05 (inactive),0.00685 (inactive),-13.6% (inactive),7.28% (inactive)
CCCN1C(=O)c2cc(C(=O)O)ccc2C1O (configuration not stated),817,8.1% (inactive),21.4% (inactive),103,-95.2% (inactive),118,-0.514 (inactive),-2.2e-05 (inactive),0.00732 (inactive),4.49% (inactive),13.6% (inactive)
Cc1nn(-c2ccccc2)c2c1C(O)n1c(nc3ccccc31)S2 (configuration not stated),453,2.5% (inactive),8.2% (inactive),83,-10.2% (inactive),100,-0.466 (inactive),-0.000266 (inactive),0.00554 (inactive),14% (inactive),28.4% (inactive)
CCOC(=O)c1nnc2cc(-c3ccc(Br)cc3)nn2c1C,606,-1.7% (inactive),-4.4% (inactive),98.8,-89.5% (inactive),105,-0.558 (inactive),-6.5e-06 (inactive),0.006 (inactive),-72.6% (inactive),-129% (inactive)
O=c1c2cc3ccccc3n2cnn1Cc1ccccc1F,345,-8.5% (inactive),29.9% (inactive),89.6,-105% (inactive),108,-0.51 (inactive),3.1e-05 (inactive),0.00758 (inactive),-21.7% (inactive),-7.8% (inactive)
Cc1[nH]c(=O)[nH]c(=O)c1S(=O)(=O)N1CCCC(C(=O)NCc2ccco2)C1 (configuration not stated),377,-2.8% (inactive),-4.9% (inactive),104,-48.3% (inactive),106,-0.402 (inactive),-2.3e-05 (inactive),0.00332 (inactive),-2.81% (inactive),24.8% (inactive)
COc1cc(NC(=O)CC(C)C)ccc1NC(=O)c1ccco1,612,-6% (inactive),10.4% (inactive),93.3,44.4% (inactive),47.6,-0.605 (inactive),1e-05 (inactive),0.00539 (inactive),-64.3% (inactive),-135% (inactive)
CN(CC(=O)N1CCCCC1)S(=O)(=O)c1cccc2cccnc12,792,4.3% (inactive),9.7% (inactive),112,-53.1% (inactive),124,-0.531 (inactive),-1e-05 (inactive),0.00551 (inactive),3.62% (inactive),25.4% (inactive)
O=C(CN1C(=O)CSC1=O)Nc1ccc(N2CCOCC2)cc1,700,-1% (inactive),15.2% (inactive),110,-27.8% (inactive),113,-0.544 (inactive),-2.2e-05 (inactive),0.00569 (inactive),-8.99% (inactive),-8.78% (inactive)

# — PubChem BioAssay
